39 compounds from PubChem BioAssay AID624255 (Broad Institute, 2012) can be followed below.

“And” between values parts separate entries of the source, which are not always exact repeats. Identical values can stand only once. About 4,600 (6%) of roughly 77,000 compounds were called active. About 1% were inconclusive and are not listed. The sample as a whole holds a higher share of actives than the screen did. Unmarked numbers belong to inactive results.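 How the source made its calls: active means mean inhibition above about 93%, with at least 55% of replicates each passing it (limit read from the data, passing the limit was not always enough); inconclusive means only one of those two conditions holds; inactive means neither condition holds.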

This test can be described thus: growth inhibition of T. cruzi in host fibroblasts – cell-based, beta-gal Tulahuen parasites, NIH3T3 host, luminescence, primary screen (AID 624255). Particulars: T. cruzi beta-gal in NIH3T3, GalScreen luminescence, 90 h; at 8.34 µM; active compounds read high.
A word on the inhibition: it is the relative decrease from the control value, in per cent. Consider `CS(=O)(=O)Nc1ccc2c(c1)[C@H]1C[C@H](CC(=O)NCc3ccc(Oc4ccccc4)cc3)O[C@H](CO)[C@H]1O2`, for which the inhibition is 3.92%.

Turning to `N#C[C@@H]1[C@@H](c2ccc(-c3ccccc3F)cc2)[C@@H](CO)N1C(=O)C1CC1`, the inhibition was 71.7%.

Take `O=C(C[C@@H]1CC[C@@H](NS(=O)(=O)c2ccccc2)[C@H](CO)O1)NCc1ccc(Cl)c(Cl)c1`: the inhibition was -48.5%.

On to `N#Cc1cccc(-c2ccc3c(c2)[C@H]2[C@H](CCN2S(=O)(=O)c2ccc(F)cc2)[C@@H](CO)N3)c1`, for which the inhibition is 19.2%.

As for `C[C@@H]1CCCCO[C@H](CN(C)C(=O)NC2CCCCC2)[C@H](C)CN([C@@H](C)CO)C(=O)c2cc(NC(=O)Nc3ccc(F)cc3)ccc2O1`, the inhibition was 93.1%.

With `Cc1ccc(S(=O)(=O)Nc2ccc3c(c2)C(=O)N([C@H](C)CO)C[C@@H](C)[C@@H](CN(C)S(C)(=O)=O)OCCCC[C@@H](C)O3)cc1`, the inhibition was 29.2%.

As to `O=S(=O)(c1ccc(F)cc1)N1CCCCN2[C@H](CO)[C@@H](c3ccc(C#CC4CCCC4)cc3)[C@H]2C1`, the inhibition was 88.5%.

As for `COc1ccc(NC(=O)Nc2ccc3c(c2)C(=O)N([C@H](C)CO)C[C@H](C)[C@@H](CN(C)S(=O)(=O)c2ccc(OC)cc2)OCCCC[C@H](C)O3)cc1`, the inhibition was -12%.

Turning to `CO[C@H]1CN(C)C(=O)c2cc(NC(=O)C3CCC3)ccc2OC[C@H](C)N(Cc2nccs2)C[C@H]1C`, the inhibition is 16.8%.

Regarding `O=C(Nc1ccc(Cl)cc1)N[C@@H]1CC[C@@H](CCNC(=O)c2ccccc2F)O[C@H]1CO`, the inhibition was 169% (active).

Regarding `C[C@@H]1CCCCO[C@H](CN(C)C(=O)Nc2cccc3ccccc23)[C@@H](C)CN([C@H](C)CO)C(=O)c2cc(NS(=O)(=O)c3cccs3)ccc2O1`, the inhibition was 87.5%.

On to `CNC[C@H]1Oc2cc(C#Cc3ccccn3)ccc2S(=O)(=O)N([C@H](C)CO)C[C@@H]1C`, for which the inhibition was 92.5%.

With `CN1C(=O)c2cc(NC(=O)c3ccno3)ccc2OC[C@H]2O[C@@H](CC(=O)NCC(F)(F)F)CC[C@@H]21`, the inhibition was -16.1%.

With `C[C@@H]1CN([C@@H](C)CO)S(=O)(=O)c2ccc(-c3ccc(F)cc3)cc2O[C@H]1CN(C)C(=O)c1ccccc1F`, the inhibition was 84.8%.

On to `C[C@H](O)C#Cc1ccc([C@@H]2[C@H]3CN(S(=O)(=O)c4ccccc4)CCCCN3[C@H]2CO)cc1`, for which the inhibition is 107% (active).

As for `C[C@@H]1CN([C@@H](C)CO)C(=O)c2cc(NC(=O)Nc3cccc4ccccc34)ccc2O[C@@H](C)CCCCO[C@H]1CN(C)Cc1ccccc1`, the inhibition was 112% (active).

Take `C/C=C/c1ccc([C@H]2[C@@H](C#N)N(C(=O)CN3CCOCC3)[C@@H]2CO)cc1`: the inhibition is 80.8%.

Take `CC(C)NC(=O)N1[C@H](C#N)[C@@H](c2ccc(-c3ccc(F)cc3)cc2)[C@H]1CO`: the inhibition was 34.6%.

Turning to `CC(C)CC#Cc1ccc2c(c1)O[C@H](CN(C)Cc1cccnc1)[C@H](C)CN([C@@H](C)CO)S2(=O)=O`, the inhibition is 103% (active).

For `COCC(=O)Nc1ccc2c(c1)C(=O)N(C)C[C@H](OC)[C@@H](C)CN(C(=O)c1cnccn1)[C@H](C)CO2`, the inhibition is 7.73%.

For `O=S(=O)(N[C@@H]1CC[C@H](CCn2cc(-c3ccccc3F)nn2)O[C@H]1CO)c1ccc(F)cc1`, the inhibition is 41.8%.

On to `CCC(=O)N1CC[C@H]2[C@@H]1c1cc(-c3ccc(C#N)cc3)ccc1N(C)[C@H]2CO`, for which the inhibition is 58.1%.

Turning to `O=C(C[C@@H]1CC[C@@H]2[C@H](COC[C@@H](O)CN2S(=O)(=O)c2ccccc2)O1)NCC1CCCCC1`, the inhibition was 34.1%.

For `COc1cccc(S(=O)(=O)N2CCCCN3[C@H](C2)[C@H](c2ccc(C#CC(C)C)cc2)[C@@H]3CO)c1`, the inhibition is 118% (active).

In the case of `C[C@H]1CN([C@@H](C)CO)C(=O)c2cc(C#Cc3ccccc3F)cnc2O[C@@H]1CN(C)C(=O)C1CC1`, the inhibition was -11.1%.

As for `CC(C)NC(=O)Nc1ccc2c(c1)C(=O)N([C@@H](C)CO)C[C@H](C)[C@H](CN(C)S(=O)(=O)c1ccc(Cl)cc1)OCCCC[C@H](C)O2`, the inhibition was 106% (active).

Turning to `C[C@H]1CN([C@@H](C)CO)S(=O)(=O)c2ccc(C#Cc3ccncc3)cc2O[C@@H]1CN(C)C(=O)Nc1ccc2c(c1)OCO2`, the inhibition is 86.1%.

`C[C@@H]1CN([C@@H](C)CO)S(=O)(=O)c2ccc(C#Cc3cccc(F)c3)cc2O[C@H]1CN(C)S(=O)(=O)c1cn(C)cn1`: the inhibition is 61.3% and -15.4%.

`C[C@H](CO)N1C[C@H](C)[C@H](CN(C)C(=O)C2CC2)Oc2ncc(C#Cc3ccccc3)cc2C1=O`: the inhibition was 60.3%.

Take `C[C@H]1CN([C@@H](C)CO)S(=O)(=O)c2ccc(-c3cccc(F)c3)cc2O[C@@H]1CN(C)C`: the inhibition is -32.3% and -49.6%.

In the case of `CCCNC(=O)[C@H]1[C@H](CO)[C@H]2Cn3c(ccc(C4=CCCC4)c3=O)[C@H]2N1C(=O)CC`, the inhibition was 6.67%.

With `C[C@H](O)C#Cc1ccc2c(c1)O[C@@H](CN(C)CC1CCCC1)[C@H](C)CN([C@@H](C)CO)S2(=O)=O`, the inhibition is 13.4%.

Turning to `O=C(C[C@H]1CC[C@H]2[C@@H](COC[C@H](O)CN2C(=O)c2ccncc2)O1)NCc1cc(F)cc(F)c1`, the inhibition is 43.6%.

`CN1C(=O)c2cc(NC(=O)c3cnccn3)ccc2OC[C@@H]2O[C@H](CC(=O)N[C@@H]3CCN(Cc4ccccc4)C3)CC[C@@H]21`: the inhibition is 105% (active).

Consider `O=C(Nc1cccc(F)c1)N1CCCCN2[C@H](CO)[C@H](c3ccc(C#CC4CC4)cc3)[C@@H]2C1`, for which the inhibition was 122% (active).

Regarding `CCC(=O)Nc1ccc2c(c1)C(=O)N(C)[C@@H]1CC[C@H](CC(=O)NCCc3ccncc3)O[C@@H]1CO2`, the inhibition was 64.6%.

On to `C[C@@H]1CN([C@@H](C)CO)C(=O)c2cc(NC(=O)C3CCCCC3)ccc2O[C@@H](C)CCCCO[C@@H]1CN(C)C(=O)Nc1ccccc1`, for which the inhibition was 3.47%.

Take `CC(C)NC(=O)N(C)C[C@H]1OCCCC[C@H](C)Oc2ccc(NC(=O)Nc3ccc(C(F)(F)F)cc3)cc2C(=O)N([C@H](C)CO)C[C@@H]1C`: the inhibition was 36.4%.

For the compound `CC(C)CC#Cc1ccc2c(c1)O[C@@H](CN(C)C(=O)c1ccccn1)[C@@H](C)CN([C@H](C)CO)S2(=O)=O`, the inhibition was 74.4%.
